# Shown are actives, neighbours in structure and some others; about 12% of the full set was active somewhere.
# L3MBTL1 block – L3MBTL1 (human) inhibition. 230,000 tested, 0.66% active. Potency, µM (highest dose often 57.1 µM), inactives show at the top dose activity, negative = inhibition, usual class: inhibitors. AID 485360. AlphaScreen L3MBTL1–H3K9me1 peptide binding; also: potency is read from the fitted curve at half-maximal effect; % is scaled to controls: 0 for no effect and ±100 for the full control effect; nearly all actives have a fitted effect of over 60% in size
# Target sequence (Q9Y468 whole entry, looked up): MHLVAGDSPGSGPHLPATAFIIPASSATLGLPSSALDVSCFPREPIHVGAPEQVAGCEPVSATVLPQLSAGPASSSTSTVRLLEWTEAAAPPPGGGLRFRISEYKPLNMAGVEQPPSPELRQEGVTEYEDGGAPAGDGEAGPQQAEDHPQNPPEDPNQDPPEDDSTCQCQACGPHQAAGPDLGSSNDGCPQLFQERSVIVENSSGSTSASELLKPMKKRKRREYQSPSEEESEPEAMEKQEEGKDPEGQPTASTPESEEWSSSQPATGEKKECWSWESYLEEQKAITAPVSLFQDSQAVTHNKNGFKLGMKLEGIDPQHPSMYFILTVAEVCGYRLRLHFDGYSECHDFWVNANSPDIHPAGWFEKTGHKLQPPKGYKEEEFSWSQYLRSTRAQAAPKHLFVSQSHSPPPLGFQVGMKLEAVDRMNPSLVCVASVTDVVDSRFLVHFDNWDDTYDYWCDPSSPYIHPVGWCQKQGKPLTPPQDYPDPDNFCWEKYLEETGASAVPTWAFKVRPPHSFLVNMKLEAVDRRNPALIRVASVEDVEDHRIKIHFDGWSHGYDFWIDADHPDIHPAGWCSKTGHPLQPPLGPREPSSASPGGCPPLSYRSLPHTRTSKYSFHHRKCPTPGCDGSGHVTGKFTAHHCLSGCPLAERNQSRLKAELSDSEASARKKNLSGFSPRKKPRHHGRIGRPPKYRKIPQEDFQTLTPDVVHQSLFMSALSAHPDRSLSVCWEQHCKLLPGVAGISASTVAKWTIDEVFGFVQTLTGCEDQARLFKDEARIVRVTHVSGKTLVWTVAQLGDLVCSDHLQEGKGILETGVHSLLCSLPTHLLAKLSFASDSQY
#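 L3MBTL1 50 nM + b-AHA-H3(1-15)K9me1 75 nM, 30 min RT; compound added, 30 min RT; streptavidin donor/Ni-chelate acceptor beads 10 ug/mL each final, 30 min RT dark; AlphaScreen read.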
# G9a block – blocks human histone lysine methyltransferase G9a; Q96KQ7; G9a H3K9 monomethylation, AlphaScreen, 2 h; Potency, µM (highest dose often 102 µM), inactives show top-dose activity, negative = inhibition, most hits filed as inhibitors; 350,000 tested, 8.8% active; AID 504332; also: potency is read from the fitted curve at half-maximal effect; % is scaled to controls: 0 for no effect and ±100 for the full control effect; nearly all actives have a fitted effect of over 75% in size
#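 Signal arises when biotinylated H3K9 peptide, once monomethylated, bridges streptavidin donor and antibody-captured acceptor beads. Enzyme at 20 nM was preincubated 15 min with test compounds; peptide 500 nM and SAM 20 uM then reacted for 2 h.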
# Sfp inh – blocks B. subtilis Sfp PPTase activity | Q9F4F7 | 310,000 tested, 3.5% active | Biochemical Sfp PPTase activity, qHTS | AID 1490 | Potency, µM, without a hit: largest response in the series, negative = inhibition, usual class: inhibitors;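 also: the enzyme is Sfp with the accession as filed and its product quenches rhodamine fluorescence; potency is read from the fitted curve at half-maximal effect; 0% = enzyme reaction without inhibitor and -100% = no enzyme wells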
#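 After 15 min at room temperature with compound, 15 nM Sfp received 5 uM rhodamine-CoA plus 12.5 uM BHQ-2-ybbR (50 mM Hepes pH 7.6, 10 mM MgCl2). Rate came from the fluorescence difference over 30 min, ex 525/em 598 nm.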
# JMJD2A Tudor – JMJD2A Tudor domain (human) inhibition | 390,000 tested, 4.4% active | O75164 | Potency, µM (titrated, usually from 114 µM), inactives show top-dose activity change, negative = inhibition, most hits filed as inhibitors | AID 504339 | AlphaScreen JMJD2A-Tudor / H3K4me3 peptide binding; also: potency is read from the fitted curve at half-maximal effect; % is scaled to controls: 0 for no effect and ±100 for the full control effect; nearly all actives have a fitted effect of over 50% in size
# HP1b binding inh – blocks HP1-beta chromodomain binding to methylated histone tails | P83916 | AlphaScreen HP1-beta / biotin-H3K9me3 peptide binding | Potency, µM (series often up to 114 µM), inactives show at the highest dose activity change, negative = inhibition, hits mostly inhibitors | 390,000 tested, 0.56% active | AID 540317; also: potency is read from the fitted curve at half-maximal effect; nearly all actives have a fitted effect of over 70% in size
#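 AlphaScreen: HP1-beta (50 nM) preformed 30 min with biotin-H3(1-18)K9me3 peptide (50 nM) in PBS pH 7.4, 0.01% Tween-20. Compound added for 30 min at RT, then streptavidin donor/nickel chelate acceptor beads (10 ug/mL) for 30 min.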
# BAZ2B block – blocks human BAZ2B; 360,000 tested, 4.4% active; Potency, µM (highest dose often 114 µM), inactives show at the highest dose activity change, negative = inhibition, hits mostly inhibitors; Q9UIF8; AlphaScreen BAZ2B-H3K14Ac peptide displacement; AID 504333; also: potency is read from the fitted curve at half-maximal effect; % is scaled to controls: 0 for no effect and ±100 for the full control effect; nearly all actives have a fitted effect of over 60% in size
#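 AlphaScreen displacement of biotin-H3(5-23)K14Ac peptide (50 nM final) from BAZ2B (50 nM final) in PBS pH 7.4, 0.01% Tween-20; complex preformed 30 min RT, then compounds (top 110 uM) 30 min RT, beads 20 min dark.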
# Sfp PPTase conf – confirmation of Bacillus subtilis Sfp PPTase inhibitors. Sfp PPTase enzymatic assay, qHTS titration. AID 2701. Potency, µM (top dose mostly 114 µM), inactives show at the highest dose activity change, negative = inhibition, actives largely listed as inhibitors. shares compounds with Sfp inh. 380 tested, 79% active;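 also: potency is read from the fitted curve at half-maximal effect; plate controls were uninhibited Sfp reaction for no effect and no enzyme control for full effect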
# Sfp PPTase gel – Inhibits B. subtilis Sfp phosphopantetheinylation; shares compounds with Sfp inh; purified Sfp, gel-based phosphopantetheinylation read-out; Potency, µM, usual class: inhibitors; 210 tested, 20% active; AID 2707;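 active = potency below 100 µM; inconclusive = dose-dependent response but potency above 100 µM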;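 also: band intensities scaled against SCH202676 control wells before curve fitting; potency is an IC50 for inhibitors of Sfp transfer activity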
# * = called active by the depositor; i = inactive; ? = inconclusive; · = no result shown; ! = a repeat was not active; [ ] = another dose, or the depositor's remark. Unless noted, calls follow the shape of the dose curve; as a rule, active = well fitted curve in the direction sought with a large enough effect; inconclusive = small, poorly fitted or top-dose-only effect, or another doubt; inactive = no such curve, though single readings can be large; an effect the other way counts as inactive or inconclusive.
SMILES,L3MBTL1 block,G9a block,Sfp inh,JMJD2A Tudor,HP1b binding inh,BAZ2B block,Sfp PPTase conf,Sfp PPTase gel
COC(=O)C1=C(C)NC(C)=C(C(=O)OC)C1c1ccccc1[N+](=O)[O-],-16%,3µM*,18µM*!,?,?,40µM*,37µM*,·
CC(C)CNC(=O)c1c(N)n(Cc2ccco2)c2nc3ccccc3nc12,·,45µM*,32µM*,-7%,50%,21%,·,·
CCOC(=O)C1(CCOc2ccccc2)CCN(Cc2cnc(SC)nc2)CC1,-5%,50µM*,2%,0%,64%,?,·,·
NC(=O)O,·,·,12%,·,·,·,·,·
Nc1c2c(nc3sc4c(c13)CCCC4)CCCCC2,3%,?,-17%,79µM*,-33%,-8%,·,·
Cc1c(C)c2ccc(OCC(=O)N3CCC[C@@H]3C(=O)O)c(C)c2oc1=O,13%,·,-6%,?,16%,-9%[57.1 µM],·,·
CCOC(=O)c1c(/N=C/c2c(O)n(-c3ccccc3F)c(=S)[nH]c2=O)sc2c1CCCC2,·,-7%[12.7 µM],13µM*,?,-5%,?,19µM*,·
CCN(CC)C(=O)Cn1cc(/C=C2\C(=O)NC(=O)N(c3ccccc3F)C2=O)c2ccccc21,·,22%[0.501 µM],?,-12%,17%,-10%,·,·
Nc1nc(/C(=C/CC(=O)O)C(=O)NC2C(=O)N3C(C(=O)O)=CCSC23)cs1 (stereo not drawn),·,-10%[2.33 µM],56µM*,·,·,·,42µM*,?
O=[N+]([O-])c1cccc(C2N3CCCN23)c1 (stereo not drawn),9%[11.4 µM],-1%,23%,0%,63%,-20%,·,·
NC(=O)c1ncn(C2OC(CO)C(O)C2O)n1 (stereo not drawn),·,·,56µM*,·,·,·,83µM*,56µM*
NC(Cc1ccc(N(CCCl)CCCl)cc1)C(=O)O (stereo not drawn),·,11µM*!,-14%,·,·,·,·,·
CC(C)N1CCN(Cc2ccccc2C(F)(F)F)CC1CCO (stereo not drawn),?,19%,22%,-13%,5%,-14%,·,·
Clc1ccc(COC(Cn2ccnc2)c2ccc(Cl)cc2Cl)cc1 (stereo not drawn),-12%,-28%[2.33 µM],56µM*!,?,-20%,25µM*,?,i
CC12CCC3C(=CCc4cc(O)ccc43)C1CCC2=O (stereo not drawn),·,5%[2.33 µM],-8%,·,·,·,·,·
CC(=O)C1CCC2C3CCC4=CC(=O)CC[C@@]4(C)C3CC[C@]12C (stereo partly drawn),·,-21%[2.33 µM],-15%,·,·,·,·,·
CCOc1ccc(CNCCc2ccc3c(c2)OCO3)cc1,-3%,-9%,10%,-24%,13%,-22%,·,·
CCOC(=O)C1=CC(=C2C(=O)N(CC)C(=S)N(CC)C2=O)c2ccccc2O1,·,25µM*,50µM*,-26%,?,?,59µM*,i
Cn1c(O)c(C(=O)c2ccccc2)c(=O)n(C)c1=O,-6%,-7%[12.7 µM],-45%,-18%,45%,6%,·,·
CCC1CN2CCC1CC2C(Oc1cc2ccccc2c2ccccc12)c1ccnc2ccc(O)cc12 (stereo not drawn),·,·,-20%,·,·,·,·,·
Nc1ccnn1C1CCNCC1,10%,22µM*,18µM*,-17%,?,3%,?,i

# Compound activity: PubChem, National Center for Advancing Translational Sciences (NCATS)
